Data on 35 compounds can be found in PubChem BioAssay (NCI).

Experiment [1] in a line: NCI Yeast Anticancer Drug Screen. Data for the rad50 strain (AID 155).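 Also: 0% = growth of vehicle-only cultures of the same strain.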 Conditions: S. cerevisiae rad50 strain growth inhibition; at 50.0 µM; stronger effect = higher value. A digest of the protocol:
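Yeast carrying a defined DNA repair defect were exposed to test compounds, and growth was compared with vehicle-treated controls to give percent inhibition.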

A short description of experiment [2]: NCI Yeast Anticancer Drug Screen. Data for the mec2-1 strain (AID 157). The following applies: S. cerevisiae mec2-1 strain, at 50.0 µM, stronger effect = higher value. In a few lines: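 Strain: mec2-1 (DNA repair/cell cycle alteration). Compound exposure, then growth measured; inhibition expressed relative to vehicle.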
Experiment [3] is described as follows: NCI Yeast Anticancer Drug Screen. Data for the sgs1 mgt1 strain (AID 161).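 Also: 0% = growth of cultures given vehicle only.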 The following applies: S. cerevisiae sgs1 mgt1 strain, at 50.0 µM, stronger effect = higher value. A digest of the protocol:
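Read-out: growth inhibition vs vehicle controls. Cells: mutant yeast strain deficient in DNA damage repair.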

Experiment [4] can be described thus: NCI Yeast Anticancer Drug Screen. Data for the cln2 rad14 strain (AID 165).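 Also: 0% = growth equal to vehicle treated cultures.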 Conditions: S. cerevisiae cln2 rad14 strain, at 50.0 µM, stronger effect = higher value. In a few lines: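 Compounds are applied to the cln2 rad14 yeast strain, and growth is then compared with that of vehicle-treated cultures to give inhibition.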
The nature of experiment [5]: NCI Yeast Anticancer Drug Screen. Data for the bub3 strain (AID 167). The following applies: S. cerevisiae bub3 mutant strain, at 50.0 µM, stronger effect = higher value. In a few lines: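 Compounds were applied to a genetically altered yeast strain carrying a cell-cycle control defect. Growth inhibition was scored against vehicle-treated controls.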
Experiment [6] is described as follows: NCI Yeast Anticancer Drug Screen. Data for the mlh1 rad18 strain (AID 175). The following applies: S. cerevisiae mlh1 rad18 strain growth inhibition; at 50.0 µM; stronger effect = higher value. In a few lines:
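Read-out is yeast growth inhibition, calculated against vehicle-only controls. The compound was applied to a strain engineered with DNA damage repair alterations.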

Molecules are shown by their SMILES. Compounds without any hit were thinned out: in the full panel of roughly 79,000, 15% have a hit. Unmarked numbers belong to inactive results. The source made the active and inactive calls. Rule as the data show it: active = growth inhibition above about 70%; inactive = the rest.

With `CC(=O)Nc1ccc(N=Nc2cccc(C)c2)cc1C`, the growth inhibition in experiment [1] was -1.6%; in experiment [2] it was -1.6%; in experiment [3], 10.1%; in experiment [4], -13.1%; in experiment [5] it was 2.4%; in experiment [6], -7.2%.
With `NC(CCSc1ccccc1)C(=O)O` (stereo not given), the growth inhibition in experiment [1] is -0.7%; in experiment [2], 8.35%; in experiment [3] it was -9.85%; in experiment [4], -34.5%; in experiment [5], -29.3%; in experiment [6] it was -5.45%.
Turning to `CC1=CC2(C)OC3C(=O)N(c4ccc(Cl)cc4)C(=O)C3C2N=C1` (stereo not given), the growth inhibition in experiment [1] was -7.65%; in experiment [2], -22.9%; in experiment [3], -24%; in experiment [4], 9.6%; in experiment [5] it was -20.1%; in experiment [6], -3.35%.
`NC(=O)c1[nH]nc(C2OC(CO)C(O)C2O)c1O` (stereo not given): the growth inhibition is 8% in experiment [1]; -27.2% in experiment [2]; 7.35% in experiment [3]; -0.05% in experiment [4]; -22.9% in experiment [5]; 8.75% in experiment [6].
For `CCCC(=O)Nc1ccc(OC)cc1`, the growth inhibition in experiment [1] was 16.8%; in experiment [2], 11.2%; in experiment [3], 9.55%; in experiment [4], -43.2%; in experiment [5] it was -1.85%; in experiment [6], 1.9%.
`O=C(/C=C/c1ccc(O)c(O)c1)c1ccc(O)cc1O`: the growth inhibition in experiment [1] is -26.5%; in experiment [2] it was -27.9%; in experiment [3], -24.2%; in experiment [4], 4.05%; in experiment [5], -40.6%; in experiment [6] it was -38.9%.
In the case of `CC(=O)NC(CCCN(Cc1ccccc1)C(=O)NCCCl)C(=O)NCc1ccccc1` (stereo not given), the growth inhibition is 13.7% in experiment [1]; -25.5% in experiment [2]; 4.5% in experiment [3]; 5.7% in experiment [4]; -33.7% in experiment [5]; -18.6% in experiment [6].
Regarding `O=C1OC2(CC1n1cnc3ccccc3c1=O)C(=O)Nc1ccccc12` (stereo not given), the growth inhibition was 4.3% in experiment [1]; -21.2% in experiment [2]; 8.5% in experiment [3]; 8.3% in experiment [4]; -1.15% in experiment [5]; 11.2% in experiment [6].
Turning to `COc1ccc(N2C(=O)C(=O)N(C)C2=O)c2ccccc12`, the growth inhibition is -15.1% in experiment [1]; -26.7% in experiment [2]; -2% in experiment [3]; 6.1% in experiment [4]; 2.85% in experiment [5]; -7.95% in experiment [6].
In the case of `[Cl][Pd][Cl].[NH-]CC1(C[NH-])CCCCC1`, the growth inhibition in experiment [1] was 3.5%; in experiment [2], -1.1%; in experiment [3], 3.75%; in experiment [4], -64.2%; in experiment [5], 7.7%; in experiment [6], 5.95%.
Turning to `OCC(O)C(O)C(O)C(O)C(OCc1ccccc1)OCc1ccccc1` (stereo not given), the growth inhibition is 11.3% in experiment [1]; 7.55% in experiment [2]; -23.6% in experiment [3]; -12.7% in experiment [4]; 5.1% in experiment [5]; 9.85% in experiment [6].
Regarding `O=C(COc1ccc(Cl)cc1Cl)Nc1ccc2ccccc2c1S(=O)(=O)O`, the growth inhibition in experiment [1] is 6.45%; in experiment [2], 2.2%; in experiment [3] it was 12.5%; in experiment [4], -5.95%; in experiment [5], 8.4%; in experiment [6] it was 3.6%.
Turning to `Cc1cccc2c(CC(N)C(=O)O)c[nH]c12` (stereo not given), the growth inhibition was 3.25% in experiment [1]; -19.9% in experiment [2]; -18.9% in experiment [3]; -23.4% in experiment [4]; -16.6% in experiment [5]; -3.35% in experiment [6].
As for `O=C(/C=C\c1ccccc1)OC(c1ccccc1)c1ccc(Br)cc1` (stereo not given), the growth inhibition is 17.9% in experiment [1]; 6.25% in experiment [2]; 14.1% in experiment [3]; -3.95% in experiment [4]; -3.4% in experiment [5]; 8% in experiment [6].
Consider `C/C(=N\N=C(N)N)c1ccc(NC(=S)Nc2ccccc2)cc1`, for which the growth inhibition in experiment [1] is 5.4%; in experiment [2], 3.85%; in experiment [3] it was 26.2%; in experiment [4], -19.9%; in experiment [5], 3.5%; in experiment [6], 9.5%.
Turning to `CCOc1ccccc1NC(=O)CC(C(=O)OC)C(=O)C(=O)OC` (stereo not given), the growth inhibition in experiment [1] was -10%; in experiment [2], 5.75%; in experiment [3] it was -24.1%; in experiment [4], 20%; in experiment [5], -8.9%; in experiment [6], -9.75%.
Regarding `COc1ccc(CCN(C)C2c3ccccc3C=Cc3ccccc32)cc1OC`, the growth inhibition in experiment [1] is 30.5%; in experiment [2], 2.4%; in experiment [3], 3.35%; in experiment [4], -16.2%; in experiment [5], -1.85%; in experiment [6], 8.65%.
`Cc1ccc2[nH]c3c(ncc4[nH]c5ccccc5c43)c2c1`: the growth inhibition was 59.3% in experiment [1]; 44.1% in experiment [2]; 62.8% in experiment [3]; 52.1% in experiment [4]; 62.9% in experiment [5]; 62% in experiment [6].
In the case of `Cc1c(C=O)cc(-c2ccccc2)n1C`, the growth inhibition was -16.2% in experiment [1]; -3.25% in experiment [2]; -4.85% in experiment [3]; -8.45% in experiment [4]; -7.1% in experiment [5]; -1.6% in experiment [6].
Take `O=C(CCBr)OCCC1CCCCC1`: the growth inhibition was -1.95% in experiment [1]; -2.45% in experiment [2]; -0.8% in experiment [3]; -16.1% in experiment [4]; -7.05% in experiment [5]; 5.6% in experiment [6].
As for `CCOC(=O)c1ccc(N)cc1`, the growth inhibition is 19.2% in experiment [1]; 20.1% in experiment [2]; -3.1% in experiment [3]; -9.55% in experiment [4]; -18.6% in experiment [5]; -1.8% in experiment [6].
For the compound `O=C(Nc1ccccc1Cl)c1ccccc1O`, the growth inhibition was 10.1% in experiment [1]; -8.7% in experiment [2]; -3.2% in experiment [3]; -48.6% in experiment [4]; -5% in experiment [5]; -16.4% in experiment [6].
Consider `CC1(C)CC[C@]2(C(=O)O)[C@H](O)C[C@]3(C)C(=CC[C@@H]4[C@@]5(C)CC[C@H](OC6OC(C(=O)O)C(O)C(O)C6O)C(C)(C)[C@@H]5CC[C@]43C)[C@@H]2C1` (stereo not given in full), for which the growth inhibition is 93.8% (active) in experiment [1]; 95% (active) in experiment [2]; 94.3% (active) in experiment [3]; 92.7% (active) in experiment [4]; 93.9% (active) in experiment [5]; 93.7% (active) in experiment [6].
For `Nc1cccc(C(=O)O)c1C(=O)O`, the growth inhibition was 19.7% in experiment [1]; 15.7% in experiment [2]; 25% in experiment [3]; -1.7% in experiment [4]; -4.2% in experiment [5]; 20.9% in experiment [6].
In the case of `CC1(C)CCCCC1=O`, the growth inhibition in experiment [1] is -0.15%; in experiment [2] it was -1.8%; in experiment [3], 7.1%; in experiment [4], 22.1%; in experiment [5], 26.1%; in experiment [6], -14.3%.
Consider `Cn1c(=O)c2[nH]c(=O)n(C)c2n(C)c1=O`, for which the growth inhibition in experiment [1] is -5.35%; in experiment [2], 2.25%; in experiment [3], 12.6%; in experiment [4] it was -9.55%; in experiment [5], 16.5%; in experiment [6], 16.1%.
As to `CC1=C/C(=C(/c2cccc(S(=O)(=O)O)c2)c2cc(C)c(O)c(C(=O)O)c2)C=C(C(=O)O)C1=O`, the growth inhibition is 4.4% in experiment [1]; -21.8% in experiment [2]; -3.7% in experiment [3]; 25.2% in experiment [4]; -3.7% in experiment [5]; 9.05% in experiment [6].
`CCOC(=O)Nc1ccc(C2SCCN2C(=O)NC)cc1` (stereo not given): the growth inhibition in experiment [1] was 8.35%; in experiment [2], -22.1%; in experiment [3], 18.4%; in experiment [4], 17.4%; in experiment [5], 5.85%; in experiment [6], 32.2%.
For `O=C(O)c1ccc(NS(=O)(=O)Cc2ccccc2)cc1`, the growth inhibition in experiment [1] was -14.3%; in experiment [2], -24.1%; in experiment [3], -41.5%; in experiment [4] it was -22.4%; in experiment [5] it was -36.5%; in experiment [6], -6.3%.
As for `Cc1ccnc(NCc2ccccn2)c1`, the growth inhibition in experiment [1] was 6.7%; in experiment [2], 3.85%; in experiment [3] it was 17.4%; in experiment [4] it was -0.15%; in experiment [5] it was 1.3%; in experiment [6], -1.5%.
Turning to `CC(C)(C)/C=N/Nc1ccc([N+](=O)[O-])cc1[N+](=O)[O-]`, the growth inhibition in experiment [1] was 26.4%; in experiment [2], 15.1%; in experiment [3], -0.05%; in experiment [4] it was -40.2%; in experiment [5] it was 11.7%; in experiment [6], -13.3%.
For the compound `NNC(=O)/C(=C/c1cccc([N+](=O)[O-])c1)NC(=O)c1ccccc1`, the growth inhibition was -41.4% in experiment [1]; -25.4% in experiment [2]; -15.9% in experiment [3]; 7.5% in experiment [4]; -16.4% in experiment [5]; -24.1% in experiment [6].
For the compound `C/C(=N\NC(=O)/C(C#N)=C\c1ccc(N(CCC#N)CCC#N)cc1)c1ccccc1`, the growth inhibition in experiment [1] is 0.2%; in experiment [2], -14.2%; in experiment [3] it was -20.5%; in experiment [4], -6.9%; in experiment [5], -7.4%; in experiment [6], -1.95%.
Regarding `CC(=O)OCc1cc(=O)n2c([nH]c3ccccc32)c1C#N`, the growth inhibition is 11.1% in experiment [1]; 10.6% in experiment [2]; -24.6% in experiment [3]; -15.5% in experiment [4]; -26.3% in experiment [5]; -2.6% in experiment [6].
Turning to `COc1ccc(C(CC(=O)O)CC(=O)O)cc1`, the growth inhibition was 46.3% in experiment [1]; 12.3% in experiment [2]; 16.9% in experiment [3]; 15.1% in experiment [4]; 6.35% in experiment [5]; 44.5% in experiment [6].
